The results in this text go back to PubChem BioAssay AID1259415 (National Center for Advancing Translational Sciences (NCATS), 2018).

“And” between values parts separate entries of the source, which are not always exact repeats. Equal values may be shown once. Out of some 410,000 compounds screened, about 18,000 (4.4%) were called active. About 7% were inconclusive and are not listed. Only a selection was taken, and actives are over-represented in it overall. Unmarked numbers belong to inactive results. Cut-off read from the data, not from the text of the source: active = activity change below about -60%; inconclusive = no clear call, values can overlap the other calls; inactive = above about -39%.
% is set by controls: 0 for no effect and ±100 for the full control effect.

The nature of this experiment: qHTS Assay for inhibitors of the human cytomegalovirus (HCMV). To be noted: HFF cells, HCMV-luciferase reporter, 72 h; at 57.5 µM; stronger effect = lower value. The method in brief: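 Two-dose cell screen: HFF monolayers treated with compounds and infected with luciferase-expressing HCMV at 1 PFU/cell, 72 h at 37C, then lysed for luciferase measurement.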
Take `CCN(CC)S(=O)(=O)c1ccc(C(=O)N=c2sc3cccc(OC)c3n2C)cc1`: the activity change, negative = inhibition was -2.8%. As for `COc1cccc(CNC(=O)Cc2csc3nc(-c4ccccc4)cn23)c1`, the activity change, negative = inhibition is -6.98%. In the case of `Cc1ccc(S(=O)(=O)N(CC(=O)Nc2ccc(Cl)cc2Cl)c2ccccc2C)cc1`, the activity change, negative = inhibition is -21.6%. For `O=C(COC(=O)CCc1c[nH]c2ccccc12)Nc1cccc(Cl)c1` the value was -16%.

As to `COc1cc(OC)cc(C(=O)N[C@H](C(=O)Nc2nc3ccccc3[nH]2)C(C)C)c1`, the activity change, negative = inhibition is -77% (active). In the case of `CCCCn1c(=O)c2oc3ccccc3c2n(CC(=O)Nc2ccccc2OC)c1=O`, the activity change, negative = inhibition was 17%. For `Cc1ccc(Nc2c(-c3ccc(C)cc3)nc3cnccn23)cc1` the value was 31.2%; for `Cc1nn(CCOc2ccccc2)c(=O)n1-c1ccccc1F`, 69.3%. For `CC1CCc2sc(C(=O)NCC(c3ccco3)N3CCCCC3)cc2C1` (centres undefined) the value was -61.7% (active); for `CCn1cc(C(=O)N(C)Cc2ccccc2)c(=O)c2cc(S(=O)(=O)N3CCCCCC3)ccc21`, 4.41%; for `COC(=O)c1cc(NC(=O)CCS(=O)(=O)c2cc(Br)cc3c2N(C(=O)C2CC2)CC3)cc(C(=O)OC)c1`, 3.41%. As for `Cc1cc(-c2ccc(S(=O)(=O)N3CCN(c4cccc(C(F)(F)F)c4)CC3)s2)on1`, the figure is -38.1%; as for `Cc1cc(NC(=O)/C=C/C(=O)N(CC(=O)NC2CCCC2)c2ccc(F)cc2)no1`, 29.1%; as for `COc1ccc(NC2=CC(=S)NC(C)(C)C2)cc1`, 42.8%.

Regarding `CCOc1cc(NC(=O)c2ccccc2C(=O)O)c(OCC)cc1NC(=O)c1ccccc1F`, the activity change, negative = inhibition was -3.32%. Consider `NS(=O)(=O)c1ccc(CCNC(=O)c2ccc(Cl)c(S(=O)(=O)N3CCCCCC3)c2)cc1`, for which the activity change, negative = inhibition was -69.2% (active). Consider `CCN1CCN(c2cc(C)c3cc(NC(=O)c4cc(Cl)ccc4OC)ccc3n2)CC1`, for which the activity change, negative = inhibition was -99.2% (active). As for `Cc1oc(C)c2c(=O)cc(-c3ccc4c(c3)OCO4)cc(OC(=O)c3ccc(Cl)cc3)c12`, the figure is 8.11%. `Cc1ccc(-c2cc(=O)c3ccc(F)cc3[nH]2)cc1`: the activity change, negative = inhibition is 3.06%. As for `CCOc1ccc(CCN2C(=O)C(=O)N([C@@H](Cc3ccc(O)cc3)CN3CCC[C@H]3CN3C(=O)C(=O)NC[C@@H]3CC(C)C)C[C@@H]2Cc2ccccc2)cc1`, the figure is -26.1%; as for `COc1ccc(-c2cc(-c3ccc(F)cc3)nc3c2COc2ccccc2-3)cc1`, -6.64%.

As to `Cc1ccc(SCC(=O)Nc2ccc3oc(-c4ccccc4C)nc3c2)cc1`, the activity change, negative = inhibition was 73.5%.

With `COc1ccccc1/C=N\Nc1cc(C)nc(-n2nc(C)cc2C)n1`, the activity change, negative = inhibition was -94.4% (active). Take `CCc1cccc(C)c1Nc1c(-c2ccc(N(C)C)cc2)nc2ncccn12`: the activity change, negative = inhibition is -14.5%. In the case of `Clc1ccc(C[n+]2cc(-c3ccc(Cl)cc3)n3c2CCC3)cc1`, the activity change, negative = inhibition is -74.1% (active). Take `CN(Cc1cccc2ncccc12)C(=O)CC1C(=O)NCCN1Cc1ccc(F)cc1` (centres undefined): the activity change, negative = inhibition is -30.9%. With `CCOC(=O)C1CCC(CN(Cc2ccc(OC)cc2)S(=O)(=O)c2ccc(F)c(C(=O)Nc3cc(C)ccc3C)c2)CC1` (centres undefined), the activity change, negative = inhibition was -8.08%. As to `CCn1cc2nc(SCc3ccccc3Cl)n(CCc3ccccc3)c(=O)c2n1`, the activity change, negative = inhibition was -14.7%. As for `Cn1c(CNC(=O)c2ccco2)nnc1SCC(=O)N1CCN(c2ccccc2)CC1`, the figure is 9.34%; as for `COc1ccc(-c2noc(CSc3nc4ccc(C)cc4[nH]3)n2)cc1`, -38.7%; as for `COc1ccc(N2CCC(CNC(=S)Nc3c(C)cccc3C)C2)cc1` (centres undefined), 0%.

As to `COc1ccc2c(c1)C(c1cccs1)=NNC(c1cccnc1)=N2`, the activity change, negative = inhibition was -22.6%. As for `CCc1ccc(S(=O)(=O)c2nnn3c2nc(N2CCN(CC)CC2)c2sccc23)cc1`, the figure is 9.37%.

On to `O=C(CSc1ccccn1)N1CCN(S(=O)(=O)c2ccc(Cl)cc2)CC1`, for which the activity change, negative = inhibition is -33.6%. For `O=C(O)c1cccc(N=NN2CCCCCC2)c1` the value was 134%; for `Cc1ccc2c(c1)c1c(c(=O)n(-c3ccccc3)c(=O)n1CC(=O)c1ccc(Cl)cc1)n2C`, 7.77%; for `COc1ccc(Cl)cc1NC(=O)CCS(=O)(=O)c1ccc(Br)cc1`, -65.8% (active).

Consider `COC(=O)CC1Oc2ccccc2-n2cc(-c3ccccc3)nc21` (centres undefined), for which the activity change, negative = inhibition was -14.2%. `Cc1cccc(Cc2c(C)nc3nc(SCc4ccccc4Cl)nn3c2C)c1`: the activity change, negative = inhibition is 4.98%. Turning to `O=C(COc1ncnc2ccccc12)NC(=O)NCc1ccccc1`, the activity change, negative = inhibition was -32.5%. For `Cc1ccc(NC(=O)C2CCC(C(C)(C)C)CC2)cc1S(=O)(=O)N1CCOCC1` (centres undefined) the value was -25.3%; for `CCOC(=O)C1CCN(C(c2ccc(F)cc2)c2sc3nc(-c4ccco4)nn3c2O)CC1` (centres undefined), 2.65%. Regarding `Cc1ccc(-n2c(C)nnc2SCC(=O)NC2CC2)cc1`, the activity change, negative = inhibition was 17.2%. For `COC(=O)C1CCN(C(=O)NC2CC(=O)N(c3ccc4c(c3)OCCO4)C2)CC1` (centres undefined) the value was -8.55%; for `C=CCNC(=S)N/N=C/c1ccc(C)s1`, 0% (active); for `Cc1nn2c(=O)cc(COC(=O)c3cccc(NC(=O)COc4ccccc4Cl)c3)nc2s1`, 14%. In the case of `COc1cc2[nH]c(=S)n(Cc3ccc(C)o3)c(=O)c2cc1OC`, the activity change, negative = inhibition is -9.57%. As for `C/C(N)=C(/C#N)C(=O)COC(=O)C1CCN(C(=O)c2ccc(Cl)cc2)CC1`, the figure is -65.3% (active).

As for `CCCN(CCC)C(=O)Cn1c(=O)n(-c2ccc(Cl)cc2)c(=O)c2c3c(sc21)CCCCC3`, the activity change, negative = inhibition was 7.98%. As for `COc1ccc(C)cc1NC(=O)CCc1c(C)nn(-c2ccc(N3CCOCC3)nn2)c1C`, the figure is 39.1%; as for `COC(=O)c1nn(-c2cccc(Cl)c2)ccc1=O`, -24.4%; as for `CC(C)(C)OC(=O)N[C@H](C(=O)OC(C)(C)C)c1ccc(Br)cc1`, -16.8%. Take `COc1ccc(C(=O)Nc2ccc3nc(N4CCCCC4)cc(C)c3c2)cc1OC`: the activity change, negative = inhibition is -31.4% and -29.2%.

`Cc1ccc(C(=O)N2c3ncnn3C3(CCCCC3)[C@@H]3CCCC[C@@H]32)cc1`: the activity change, negative = inhibition is -15.5%. As for `CC(=O)C(C)n1cnc2scc(-c3ccc(C)cc3)c2c1=O` (centres undefined), the figure is -61% (active); as for `COC(=O)N(NC(=O)C(O)(C(C)C)C(C)C)c1ccccc1`, 2.98%. Take `COc1ccc(NS(=O)(=O)c2ccc(N3CCOCC3)c(NC(=O)c3ccccc3Br)c2)cc1`: the activity change, negative = inhibition was 0%.

Turning to `CCNC(=O)COC(=O)CCNC(=O)c1cccc(C)c1`, the activity change, negative = inhibition is -28.9%. As for `CC(=O)Nc1cc(-c2ccc(N3CCN(C)CC3)cc2)cn2c(-c3ccc(F)cc3)cnc12`, the figure is -75.2% (active). Regarding `CCC(CC)NC(=O)/C=C/c1cccc([N+](=O)[O-])c1`, the activity change, negative = inhibition was -60.1% (active). For `COC(=O)c1cc(S(=O)(=O)N2CCN(c3cc(C)ccc3C)CC2)c[nH]1` the value was 9.83%. As for `COc1ccccc1CNc1ccc(-c2nc(-c3ccccc3C)no2)cc1[N+](=O)[O-]`, the figure is 3.35%; as for `CC(C)CN(CC(C)C)C(=O)CN1c2cccc3cccc(c23)S1(=O)=O`, 51.7%.

For the compound `CN(C)C1=NC[C@H](Cc2ccccc2)N1CCc1ccc(F)cc1`, the activity change, negative = inhibition was -5.86%.

Regarding `CCOC(=O)c1ccc(NC(=O)c2csc3c2CCCCC3)cc1`, the activity change, negative = inhibition was 26.3%. As for `COC(=O)C[C@@H]1C=C[C@@H](NC(=O)c2cccnc2)[C@@H](CO)O1`, the figure is -9.71%; as for `O=C(CN1CCN(C(=S)NC2CCCC2)CC1)Nc1ccc(Oc2ccccc2)cc1`, -79.5% (active). Turning to `Cc1cc(C)cc(OC(C)C(=O)Nc2nc3c(s2)CCCC3)c1` (centres undefined), the activity change, negative = inhibition is -26.6%. As for `CC(NCC(=O)Nc1ccccc1C(=O)NC1CC1)c1ccccc1Cl` (centres undefined), the figure is -103% (active).

With `COc1ccc(N2CCN(C(=O)[C@@H](NC(=O)c3cc(OC)cc(OC)c3)C(C)C)CC2)cc1`, the activity change, negative = inhibition is -2.95%. For the compound `CC1CCc2noc(NC(=O)c3ccc([N+](=O)[O-])cc3)c2C1` (centres undefined), the activity change, negative = inhibition was 26.6%. As for `Cn1cnnc1Sc1ccc(CN2CCN(C3CCCC3)C(CCO)C2)o1` (centres undefined), the figure is -68.7% (active); as for `CCOC(=O)N1CCN(C(=O)CSc2nc(C)nc3c2c(=O)n(C)c(=O)n3C)CC1`, -22.5%; as for `CCN1CCN(c2ccc([N+](=O)[O-])cc2C#N)CC1`, -36.6%. Turning to `O=C(CCN1CCCCC1)N=Nc1c(O)[nH]c2ccccc12`, the activity change, negative = inhibition is 8%.

Consider `COc1ccc(N2CCN(S(=O)(=O)c3ccc(-c4coc(C)n4)cc3)CC2)cc1`, for which the activity change, negative = inhibition was -11.2%. For `Cc1ccc(N2CC(c3nnc(Cc4ccccc4Cl)o3)CC2=O)cc1` (centres undefined) the value was -8.78%; for `CC(C)(CNC(=O)c1ccc(Cl)c(S(=O)(=O)N2CCc3ccccc3C2)c1)N1CCOCC1`, -77.7% (active). For `CCOc1ccc2c(c1)C(c1ccc(C)cc1)=NNC(c1ccc(C)cc1)=N2` the value was 9.03%; for `COCCn1c(C)cc(C2=NNC(=Nc3ccc(F)cc3)SC2)c1C`, -107% (active); for `O=C(Nc1cccc(C(=O)O)c1)/C(=C\c1ccccc1)NC(=O)c1ccc(Br)o1`, 23.2%. As for `CCCS(=O)(=O)NC(=O)C1(C)CCCN(C(=O)c2cc(C)on2)C1` (centres undefined), the figure is 32.5%; as for `Cc1cccc2c(=O)cc(CSc3ccccc3NC(=O)C(C)C)[nH]c12`, 45.6%; as for `O=C(CC1Sc2ccccc2NC1=O)NNc1ccc(Cl)c(Cl)c1` (centres undefined), -35.8%.

For `CCOc1ccc(NS(=O)(=O)c2ccc(Cl)c(C(=O)N(C)Cc3cccnc3)c2)cc1`, the activity change, negative = inhibition was -5.24%.

For `COC(=O)[C@@H]1[C@@H](CO)[C@@H]2Cn3c(cccc3=O)[C@H]1N2CC1CCCC1`, the activity change, negative = inhibition was 13.6%. For `CC(C)C12CN3CC(C(C)C)(CN(C1)C3c1ccc(OCc3ccccc3)cc1)C2=O` (centres undefined) the value was -7.28%.

For the compound `Cc1ccccc1NC(=O)C1CCCN(C(=O)NCc2ccccc2)C1` (centres undefined), the activity change, negative = inhibition is -18.4%. For `CCOC(=O)c1ccc(NC(=S)N2CCN(c3ccccn3)CC2)cc1` the value was 0.324%; for `Cc1ccccc1NC(=S)N(CCCN1CCOCC1)Cc1cccs1`, -30.9%; for `Cc1ccnc(NC(=O)c2ccc(NC(=O)c3ccco3)cc2)c1`, -84.7% (active). Regarding `Cc1onc(-c2ccccc2Cl)c1C(=O)N(Cc1ccc(N(C)C)cc1)C(C)C`, the activity change, negative = inhibition is -25.9%.

For the compound `CN(C(=O)COc1ncnc2c1cnn2-c1ccccc1)C1CCCCC1`, the activity change, negative = inhibition was -21.9%. With `COc1ccc(C(=O)/C=C/c2ccc(-c3ccccc3)cc2)cc1CSCC(=O)O`, the activity change, negative = inhibition is -1.55%.
